PMC5540273 (PLoS ONE, 2017)

Experiments:
Details in all cases: concentration: 1 μM, replicates: in singlicate; n = 1
BIKE = tested on: T1, BIKE
T1 construct: gene BMP2K

BLK = tested on: BLK
BMPR1A = tested on: BMPR1A
BMPR1B = tested on: BMPR1B
BMPR2 = tested on: BMPR2
BMX = tested on: BMX
BRAF = tested on: BRAF
BRK = tested on: T2, BRK
T2 construct: gene PTK6

BRSK1 = tested on: BRSK1
BRSK2 = tested on: BRSK2
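Also: KINOMEscan kinase panel screen.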

Compound	%Inh (BIKE) [%]	%Inh (BLK) [%]	%Inh (BMPR1A) [%]	%Inh (BMPR1B) [%]	%Inh (BMPR2) [%]	%Inh (BMX) [%]	%Inh (BRAF) [%]	%Inh (BRK) [%]	%Inh (BRSK1) [%]	%Inh (BRSK2) [%]
Cc1cccc2c(-c3ccncn3)c(-c3ccc(F)cc3)nn12 [GW515532]	10	33	0	0	0	0	22	0	6	10
CCn1c(-c2ccccc2)nc2cnccc21 [SB-733416]	28	0	0	0	10	0	49	27	0	1
Cc1ccc(-c2nc(Nc3ccncc3)c3ccccc3n2)s1 [GSK189015]	37	29	0	0	0	23	6	4	20	0
O=C1NC(=O)C(c2ccc(Cl)cc2)=C1Nc1cccc(Cl)c1 [SB-317651]	0	12	0	0	0	3	0	0	0	1
CC(=O)c1c(C)c2cnc(Nc3ccn(C)n3)nc2n(C2CCCC2)c1=O	22	0	0	0	0	0	3	8	0	0
COc1ccc2cc(-c3nc(-c4ccccc4C(C)C)[nH]c3-c3ccncc3)ccc2c1 [SB-660566]	0	0	17	0	5	0	6	22	4	10
Cn1cncc1-c1cc2c(Nc3ccc(OCc4ccccc4)cc3)ncnc2cn1 [GW281179]	4	27	13	0	8	1	0	19	0	2
COc1ccc(Nc2nccc(N3CCC(NC(=O)c4cc5ccccc5s4)C3)n2)cc1 (centres unmarked) [GSK1379738]	13	0	0	0	11	0	0	0	0	0
CSc1ccc(-c2nc3n(c2-c2ccncc2)CCC3)cc1 [SKF-105561]	16	4	0	6	1	0	7	1	0	0
O=C(Nc1n[nH]c2nc(-c3cccs3)c(Br)cc12)C1CCCC1 [SB-743341]	12	0	28	19	46	14	7	12	63	66
Cc1nccc(-c2c(-c3ccc(F)cc3)ncn2CCCN2CCOCC2)n1.Cl [SB-282975]	15	12	26	8	41	31	10	13	0	17
COc1ccc(CSc2nnc(-c3ccc4ncsc4c3)o2)cc1C(F)(F)F	0	0	17	0	0	0	0	0	0	0
COC(=O)c1cccc(NC(=O)NC2CCN(c3ccnc(Nc4ccc(F)cc4)n3)C2)c1 (centres unmarked) [GSK1379725]	20	26	0	0	0	0	0	8	0	0
COc1ccc(Nc2nccc(-c3ccc(NC(=O)c4cc5cc(F)ccc5[nH]4)cc3)n2)cc1 [GSK1229496]	33	0	0	0	21	16	0	16	0	0
CNc1nc(-c2ccc3c(N)n[nH]c3c2)cc(N2C[C@@H](C(=O)Nc3ccccc3)CC[C@H]2C)n1 [GSK2298859]	36	0	0	0	0	15	0	9	0	21
CC(=O)c1c(C)c2cnc(Nc3ccc(N4CCNCC4)cn3)nc2n(C2CCCC2)c1=O	0	0	15	0	0	0	0	0	0	0
Cc1ccccc1-c1cc(-c2c[nH]nc2-c2ccccn2)ccn1 [GW680061]	2	32	0	0	7	1	6	18	0	0
